Test results reported in PubChem BioAssay (NCATS).
Inconclusive results are not listed. The source made the active and inactive calls. Unless noted, calls follow the shape of the dose curve; as a rule, active = well fitted curve in either direction with a large enough effect (not every such curve was filed as active); inconclusive = small, poorly fitted or top-dose-only effect, or another doubt; inactive = flat fitted curve, though single readings scatter.

Legend:
[1] = molecular target: Lysosomal acid glucosylceramidase (Homo sapiens) (UniProt P04062); test: Glucocerebrosidase-p2 (AID 348; in the data active = potency below about 10 µM; also: potency is read from the fitted curve at half-maximal effect); conditions: purified GBA, blue fluorogenic substrate, 40 min
Summary of the method: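 Normal human glucocerebrosidase (0.2 nM) with blue fluorogenic substrate (80 uM final) in citrate/phosphate pH 5.9 with 10mM sodium taurocholate, 0.01% tween-20; 40 min RT, NaOH/glycine stop; fluorescence Ex 365/Em 440; AC50 from a titration from 0.6 nM upwards.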

[2] = AP1 Signaling Pathway (AID 357); conditions: ME-180 AP-1-bla reporter, EGF-induced, beta-lactamase ratio, 5 h; at 7.69 µM (top of the series) unless noted;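 also: ME-180 reporter cells stimulated with EGF at its EC50 level; % is scaled to controls: 0 for no effect and ±100 for the full control effect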
Summary of the method: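 A ratiometric CCF4 readout (405 nm excitation; 460 and 530 nm emission) quantified AP-1-driven beta-lactamase in ME-180 cells after 5 h with compound and EC50 EGF; AC50 values were derived for activators and inhibitors.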

[3] = molecular target: Cytochrome P450 1A2 (Homo sapiens) (UniProt P05177); test: p450-cyp1a2 (AID 410; calls by dose curve; also: potency is read from the fitted curve at half-maximal effect;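 as to activity change, negative = inhibition: -100% = full effect of reference inhibitor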); conditions: recombinant CYP1A2, luciferin-ME demethylation, luminescence; series mostly up to 57 µM
Summary of the method: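 O-Demethylation of luciferin 6' methyl ether by human CYP1A2 is monitored as luciferase luminescence. Substrate sits at Km (100uM); enzyme is 20nM. Values are scaled to 57 uM furafylline as maximal inhibition.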

[4] = Stat Signaling Pathway (AID 446); conditions: ME-180 (cervical carcinoma) SIE beta-lactamase reporter, IL-6 stimulated, 5 h; at 7.69 µM (top of the series) unless noted;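 also: ME-180 cervical cancer cells given 40 pM IL-6 alongside compound; SIE-controlled beta-lactamase reporter measured as 460/530 nm FRET emission ratio; % is scaled to controls: 0 for no effect and ±100 for the full control effect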
Summary of the method: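 Overnight-plated ME-180 cells bearing a STAT Inducible Element beta-lactamase reporter; 5 h co-exposure to compound and 40 pM IL-6; values normalized to 300 pM IL-6 and 125 nM JAK inhibitor controls.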

[5] = molecular target: Glucocorticoid receptor (Homo sapiens) (UniProt P04150); test: GR-GFP Redistribution (AID 450;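 active = compounds whose dose series gives a full or clear partial fitted curve of increased nuclear translocation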; also: potency is read from the fitted curve at half-maximal effect); conditions: U2OS GR-GFP nuclear translocation, laser cytometry, 2 h
[6] = molecular target: Glucocorticoid receptor (Homo sapiens) (UniProt P04150); test: GR-EFC Redistribution (AID 451; calls by dose curve; also: potency is read from the fitted curve at half-maximal effect); conditions: CHO-K1 GR-EFC translocation, beta-gal luminescence, 2 h
Summary of the method: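 Translocation of GR-ED fusion to nuclear EA restores b-gal, read by luminescence after 1 h room-temperature detection. Engineered CHO-K1 biosensor cells, 1,000/well, exposed 2 h at 37 C to titrations up to 46 uM final.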

[7] = molecular target: Mitogen-activated protein kinase 10 (Mus musculus) (UniProt Q61831); test: JNK3 AlphaScreen Assay (AID 530); conditions: JNK3 lysate, c-Jun phosphorylation; series mostly up to 57.1 µM;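 also: kinase came from lysate of stimulated human HepG2 cells; signal reports phosphorylation of biotinylated GST-cJun 1-79 at Ser73 with 10 µM ATP; % is scaled to controls: 0 for no effect and ±100 for the full control effect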
Summary of the method: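 qHTS titrations with 15 min compound pre-incubation before adding ATP (10 uM final). Read-out: AlphaScreen of Ser73-phosphorylated biotin-GST-cJun using HepG2 lysate JNK3 activated by IL-1β and TNFα.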

[8] = molecular target: 3',5'-cyclic-AMP phosphodiesterase 4B (Homo sapiens) (UniProt Q07343); test: qHTS Assay for Inhibitors of PDE-IV (AID 607; active = well fitted activation curve with a large enough effect in the main read-out, with a control signal flat, not every such curve was filed as active; also: % of control where 0% means no effect); conditions: HEK293 ACTOne CNG channel cells, membrane potential fluorescence; series mostly up to 22.9 µM
Summary of the method: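 Live HEK293 cells with a modified cyclic nucleotide-gated (CNG) channel report intracellular cAMP via membrane-potential dye fluorescence (ex 535/em 590 nm). Endogenous PDE-IV was targeted. Compounds were tested at up to 22.9 uM final; RO 20-1724 100 uM served as control.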

[9] = molecular target: Cytochrome P450 3A4 (Homo sapiens) (UniProt P08684); test: qHTS Assay for Inhibitors and Substrates of Cytochrome P450 3A4 (AID 884; active = well fitted curve in the direction sought with a large enough effect; an effect the other way counts as inactive or inconclusive; also: nearly all actives have a fitted effect of over 50% in size; also: potency is read from the fitted curve at half-maximal effect); conditions: recombinant CYP3A4, Luciferin-PPXE luminescence; series mostly up to 57.1 µM
Summary of the method: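 Luminescent readout of luciferin produced by CYP3A4 (20 nM) dealkylation of Luciferin-PPXE, 25 uM (its KM). NADPH-driven reaction ran 60 min at RT after 10 min compound preincubation; data scaled to 57 uM ketoconazole as 100% inhibition.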

[10] = molecular target: Cytochrome P450 3A4 (Homo sapiens) (UniProt P08684); test: qHTS Assay for Activators of Cytochrome P450 3A4 (AID 885; active = well fitted curve in the direction sought with a large enough effect; an effect the other way counts as inactive or inconclusive; also: nearly all actives have a fitted effect of over 65% in size); conditions: recombinant CYP3A4, Luciferin-PPXE luminescence, 60 min; series mostly up to 57.1 µM
Summary of the method: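 Using 20nM recombinant human CYP3A4 in potassium phosphate (200mM), substrate Luciferin-PPXE at 25uM, luminescent luciferin detection followed a 60-min RT NADPH reaction; data scaled to 57 uM ketoconazole.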

[11] = Confirmation and Secondary Assay for Modulators of Hemoglobin Beta Chain Splicing at IVS2 654 locus (AID 910; active = well fitted curve in the direction sought with a large enough effect; an effect the other way counts as inactive or inconclusive;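 also: HeLa cells stably carrying EGFP split by mutant beta-globin IVS2-654 intron; per-well total GFP intensity by laser scanning cytometry after 2-day treatment; % of control where 0% means no effect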); conditions: HeLa EGFP-654 splicing reporter, GFP fluorescence, 48 h; series mostly up to 38.3 µM
Summary of the method: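 Readout: per-well total peak green fluorescence (488 nm ex, 500–520 nm em) from objects 5–250 µm, reflecting correct splicing of an EGFP-654 reporter. Compounds were applied for 2 days at 37 °C to overnight-plated HeLa EGFP-654 cells; controls were DMSO and 500 nM IVS2-654 PNA.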

[12] = Confirmation and Secondary Assay for Modulators of Hemoglobin Beta Chain Splicing at IVS2 705 locus (AID 930; active = well fitted curve in the direction sought with a large enough effect; an effect the other way counts as inactive or inconclusive;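 also: HeLa cells stably expressing the EGFP-705 splicing reporter; GFP fluorescence per well restored by corrected splicing of the IVS2-705 intron in EGFP; % of control where 0% means no effect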); conditions: HeLa EGFP-705 splicing reporter, GFP fluorescence, 48 h; series mostly up to 38.3 µM
Summary of the method: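 Per-well GFP, captured at 1 x 8 µm resolution with 488 nm excitation, served as the read-out for HeLa EGFP-705 cells incubated 2 days with test compound versus DMSO.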

[13] = qHTS Assay for Lipid Storage Modulators (AID 1519; calls by dose curve); conditions: Drosophila S3 cells, BODIPY lipid droplet/cell ratio, laser cytometry, cells loaded with oleic acid; for activity change, negative = inhibition: at 57.5 µM (top of the series)
Summary of the method: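 Cells seeded at 5,000 per well were treated with compounds over a concentration series and loaded with oleic acid (400 uM, as added). Lipid droplet fluorescence (488 nm excitation, 500-530 nm channel) was read by laser-scanning cytometry and normalized to 20 uM Triacsin C.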

[14] = Primary qHTS for small molecule stabilizers of the endoplasmic reticulum resident proteome: Secreted ER Calcium Modulated Protein (SERCaMP) assay (AID 1508630; active = well fitted curve in the direction sought with a large enough effect; an effect the other way counts as inactive or inconclusive; also: % is scaled to controls: 0 for no effect and ±100 for the full control effect); conditions: SH-SY5Y GLuc-SERCaMP (Gaussia luciferase released on ER calcium loss) secretion, thapsigargin, luminescence; series mostly up to 38.4 µM
Summary of the method: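 The SH-SY5Y reporter protocol was run at 3 concentrations up to 38.3 uM (primary) or 11 concentrations (follow-up): 16 h compound, 100 nM thapsigargin for 4 h, then extracellular luciferase luminescence.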

[15] = molecular target: Ubiquitin carboxyl-terminal hydrolase 1 (Homo sapiens) (UniProt O94782); test: Inhibitors of USP1/UAF1: Pilot qHTS (AID 504865; active = well fitted curve in the direction sought with a large enough effect; an effect the other way counts as inactive or inconclusive;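 also: rhodamine fluorescence freed from ubiquitin-rhodamine substrate followed over time; top concentration of the series differs between compounds; % is scaled to controls: 0 for no effect and ±100 for the full control effect; nearly all actives have a fitted effect of over 35% in size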); conditions: purified USP1/UAF1, Ub-rhodamine cleavage fluorescence; series mostly up to 54.9 µM
Summary of the method: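 Kinetic fluorescence assay: 1nM USP1/UAF1, 15 min compound preincubation, then 150nM Ub-Rho; 480/540 nm.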

[16] = NFAT Signaling Pathway (AID 444); conditions: Jurkat NFAT-bla M1, carbachol, beta-lactamase ratio, 5 h; at 7.69 µM (top of the series) unless noted
Summary of the method: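 Read-out: CCF4 FRET ratio (460 nm/530 nm) after 1 h RT dye loading, used for %activity and AC50 from titration series. Cells: Jurkat NFAT-β-lactamase/M1 line, treated with compound plus 1 uM carbachol for 5 h, 37 °C.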

[17] = molecular target: Cytochrome P450 2C9 (Homo sapiens) (UniProt P11712); test: qHTS Assay for Inhibitors and Substrates of Cytochrome P450 2C9 (AID 883; active = well fitted curve in the direction sought with a large enough effect; an effect the other way counts as inactive or inconclusive; also: % is scaled to controls: 0 for no effect and ±100 for the full control effect; nearly all actives have a fitted effect of over 60% in size); conditions: recombinant CYP2C9, luciferin-H luminescence, 60 min; series mostly up to 57.1 µM
Summary of the method: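 Inhibition of CYP2C9 is scored as loss of luminescence, with 57uM sulphaphenazole defining 100% inhibition. Substrate Luciferin-H is used at 100uM, equal to its KM; enzyme at 10nM in 25mM KPO4, 60 min at 37C with NADPH regeneration.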

[18] = molecular target: Cytochrome P450 2D6 (Homo sapiens) (UniProt P10635); test: qHTS Assay for Inhibitors and Substrates of Cytochrome P450 2D6 (AID 891; active = well fitted curve in the direction sought with a large enough effect; an effect the other way counts as inactive or inconclusive;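 also: luciferin methyl ether substrate demethylated by CYP2D6 with NADPH regeneration; % is scaled to controls: 0 for no effect and ±100 for the full control effect; nearly all actives have a fitted effect of over 60% in size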); conditions: recombinant CYP2D6, luciferin-ME EGE luminescence; series mostly up to 57.1 µM
Summary of the method: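 Luminescent read-out of luciferin formed by 5 nM human CYP2D6 demethylating 30 uM Luciferin-ME EGE (Km level) over 60 min at room temperature after NADPH regeneration addition. Data normalized to full inhibition by 1.43 uM quinidine.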

[19] = molecular target: Cytochrome P450 2C19 (Homo sapiens) (UniProt P33261); test: qHTS Assay for Inhibitors and Substrates of Cytochrome P450 2C19 (AID 899; active = well fitted curve in the direction sought with a large enough effect; an effect the other way counts as inactive or inconclusive; also: % is scaled to controls: 0 for no effect and ±100 for the full control effect; nearly all actives have a fitted effect of over 60% in size); conditions: recombinant CYP2C19, luciferin-H EGE luminescence; series mostly up to 57.1 µM
Summary of the method: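 5nM enzyme + 10uM Luciferin-H EGE (=KM), 50mM KPO4; cpd pin-transferred, 10 min 37C; NADPH regen, 60 min 37C; stopped w/ luciferin detection reagent, 20 min; luminescence. Normalized to 57uM ketoconazole (AC100).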

[20] = measured here: cell count channel max response
[21] = measured here: lipid channel max response

Cytochrome P450 3A4 (Homo sapiens), sequence (P08684 whole entry, looked up): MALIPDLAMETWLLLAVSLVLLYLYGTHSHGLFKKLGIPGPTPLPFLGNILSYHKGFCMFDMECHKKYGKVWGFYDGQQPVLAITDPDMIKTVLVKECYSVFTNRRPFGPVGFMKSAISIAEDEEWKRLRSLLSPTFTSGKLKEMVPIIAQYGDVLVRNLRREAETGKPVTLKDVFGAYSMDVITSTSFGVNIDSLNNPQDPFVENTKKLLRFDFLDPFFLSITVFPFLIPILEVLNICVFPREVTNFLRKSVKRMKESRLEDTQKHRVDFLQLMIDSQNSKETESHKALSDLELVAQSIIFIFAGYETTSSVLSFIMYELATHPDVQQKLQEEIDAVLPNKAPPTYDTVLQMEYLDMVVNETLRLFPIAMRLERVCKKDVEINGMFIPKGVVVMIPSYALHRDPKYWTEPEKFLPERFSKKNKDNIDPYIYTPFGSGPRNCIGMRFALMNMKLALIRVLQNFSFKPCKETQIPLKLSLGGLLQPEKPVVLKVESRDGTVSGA
Glucocorticoid receptor (Homo sapiens), sequence (P04150 whole entry, looked up, the tested form may be a part): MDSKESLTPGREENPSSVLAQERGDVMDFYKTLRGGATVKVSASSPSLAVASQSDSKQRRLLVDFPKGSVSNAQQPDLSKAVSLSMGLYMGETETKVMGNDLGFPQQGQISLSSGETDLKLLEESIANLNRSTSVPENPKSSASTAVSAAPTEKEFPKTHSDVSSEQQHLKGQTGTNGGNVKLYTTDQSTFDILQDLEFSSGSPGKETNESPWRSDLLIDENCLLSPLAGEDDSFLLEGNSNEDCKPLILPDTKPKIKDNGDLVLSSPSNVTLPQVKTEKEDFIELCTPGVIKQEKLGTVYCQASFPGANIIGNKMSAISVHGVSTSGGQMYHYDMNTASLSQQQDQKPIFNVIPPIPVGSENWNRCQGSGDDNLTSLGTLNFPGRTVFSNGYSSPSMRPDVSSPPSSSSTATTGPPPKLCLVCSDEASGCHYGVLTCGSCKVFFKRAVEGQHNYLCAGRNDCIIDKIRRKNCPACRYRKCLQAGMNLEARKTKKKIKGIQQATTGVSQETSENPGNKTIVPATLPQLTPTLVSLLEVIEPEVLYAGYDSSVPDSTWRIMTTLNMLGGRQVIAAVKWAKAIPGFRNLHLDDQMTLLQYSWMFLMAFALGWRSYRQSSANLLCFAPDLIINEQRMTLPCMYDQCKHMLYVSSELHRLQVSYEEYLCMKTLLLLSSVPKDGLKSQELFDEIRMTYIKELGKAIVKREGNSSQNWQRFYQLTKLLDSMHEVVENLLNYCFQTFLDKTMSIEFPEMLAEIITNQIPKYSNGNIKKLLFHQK
Lysosomal acid glucosylceramidase (Homo sapiens), sequence (P04062 whole entry, looked up): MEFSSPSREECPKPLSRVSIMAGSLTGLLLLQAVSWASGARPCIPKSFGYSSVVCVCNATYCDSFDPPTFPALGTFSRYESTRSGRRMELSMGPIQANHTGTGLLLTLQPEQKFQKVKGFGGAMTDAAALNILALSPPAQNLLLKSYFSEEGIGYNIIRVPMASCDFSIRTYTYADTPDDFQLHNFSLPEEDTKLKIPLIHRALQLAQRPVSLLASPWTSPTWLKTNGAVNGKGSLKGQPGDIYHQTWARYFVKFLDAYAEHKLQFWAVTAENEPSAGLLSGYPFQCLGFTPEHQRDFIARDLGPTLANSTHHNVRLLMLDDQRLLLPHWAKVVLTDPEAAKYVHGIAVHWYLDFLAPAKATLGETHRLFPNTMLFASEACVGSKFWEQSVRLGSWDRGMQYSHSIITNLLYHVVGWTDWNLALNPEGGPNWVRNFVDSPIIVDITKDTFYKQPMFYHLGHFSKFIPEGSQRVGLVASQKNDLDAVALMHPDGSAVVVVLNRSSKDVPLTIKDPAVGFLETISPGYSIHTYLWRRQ
Cytochrome P450 1A2 (Homo sapiens), sequence (P05177 whole entry, looked up): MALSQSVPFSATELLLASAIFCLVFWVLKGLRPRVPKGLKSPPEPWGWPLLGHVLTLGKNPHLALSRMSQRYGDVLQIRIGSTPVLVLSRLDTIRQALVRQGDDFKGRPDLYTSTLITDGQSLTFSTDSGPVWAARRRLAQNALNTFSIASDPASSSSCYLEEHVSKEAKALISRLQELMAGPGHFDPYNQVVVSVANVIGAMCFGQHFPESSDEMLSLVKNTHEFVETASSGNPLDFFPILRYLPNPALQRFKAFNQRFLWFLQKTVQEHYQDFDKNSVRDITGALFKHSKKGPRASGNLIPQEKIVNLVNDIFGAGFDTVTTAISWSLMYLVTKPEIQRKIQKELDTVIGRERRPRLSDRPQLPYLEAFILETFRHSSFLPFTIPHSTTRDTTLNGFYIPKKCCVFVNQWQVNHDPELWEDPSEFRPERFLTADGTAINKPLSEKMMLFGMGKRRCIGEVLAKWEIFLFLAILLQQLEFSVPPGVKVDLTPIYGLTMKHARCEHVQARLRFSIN
3',5'-cyclic-AMP phosphodiesterase 4B (Homo sapiens), sequence (Q07343 whole entry, looked up): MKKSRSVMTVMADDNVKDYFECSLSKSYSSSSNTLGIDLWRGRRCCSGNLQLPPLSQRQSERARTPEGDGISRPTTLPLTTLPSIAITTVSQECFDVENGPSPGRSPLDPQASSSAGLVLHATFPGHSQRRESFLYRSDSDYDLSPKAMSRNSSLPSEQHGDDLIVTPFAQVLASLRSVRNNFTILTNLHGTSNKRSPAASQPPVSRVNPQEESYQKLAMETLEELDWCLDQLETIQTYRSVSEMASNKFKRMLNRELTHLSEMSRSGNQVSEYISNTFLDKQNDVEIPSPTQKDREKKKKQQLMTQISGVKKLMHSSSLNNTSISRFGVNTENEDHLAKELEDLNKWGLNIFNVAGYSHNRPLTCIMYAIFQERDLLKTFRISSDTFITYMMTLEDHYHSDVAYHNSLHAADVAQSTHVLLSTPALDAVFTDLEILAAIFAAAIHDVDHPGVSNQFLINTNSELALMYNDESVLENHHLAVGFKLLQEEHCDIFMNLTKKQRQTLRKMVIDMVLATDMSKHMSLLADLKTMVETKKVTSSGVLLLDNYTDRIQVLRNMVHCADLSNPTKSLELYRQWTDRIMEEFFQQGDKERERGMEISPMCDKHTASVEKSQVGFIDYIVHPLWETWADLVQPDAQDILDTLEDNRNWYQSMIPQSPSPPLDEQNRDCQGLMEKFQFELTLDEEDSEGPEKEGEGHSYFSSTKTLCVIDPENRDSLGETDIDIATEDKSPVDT
Cytochrome P450 2C19 (Homo sapiens), sequence (P33261 whole entry, looked up): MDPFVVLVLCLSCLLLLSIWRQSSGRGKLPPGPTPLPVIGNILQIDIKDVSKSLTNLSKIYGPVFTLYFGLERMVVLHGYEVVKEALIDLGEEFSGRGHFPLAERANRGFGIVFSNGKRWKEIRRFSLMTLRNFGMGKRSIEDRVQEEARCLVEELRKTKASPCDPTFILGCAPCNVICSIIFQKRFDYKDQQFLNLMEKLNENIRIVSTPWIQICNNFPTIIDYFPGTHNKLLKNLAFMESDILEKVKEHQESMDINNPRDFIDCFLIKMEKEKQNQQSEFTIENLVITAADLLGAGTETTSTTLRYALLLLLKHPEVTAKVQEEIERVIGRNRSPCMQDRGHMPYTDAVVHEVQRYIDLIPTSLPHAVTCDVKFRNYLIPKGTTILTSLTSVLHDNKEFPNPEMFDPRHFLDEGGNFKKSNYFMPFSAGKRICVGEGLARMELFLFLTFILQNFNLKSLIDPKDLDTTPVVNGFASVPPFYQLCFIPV
Ubiquitin carboxyl-terminal hydrolase 1 (Homo sapiens), sequence (O94782 whole entry, looked up): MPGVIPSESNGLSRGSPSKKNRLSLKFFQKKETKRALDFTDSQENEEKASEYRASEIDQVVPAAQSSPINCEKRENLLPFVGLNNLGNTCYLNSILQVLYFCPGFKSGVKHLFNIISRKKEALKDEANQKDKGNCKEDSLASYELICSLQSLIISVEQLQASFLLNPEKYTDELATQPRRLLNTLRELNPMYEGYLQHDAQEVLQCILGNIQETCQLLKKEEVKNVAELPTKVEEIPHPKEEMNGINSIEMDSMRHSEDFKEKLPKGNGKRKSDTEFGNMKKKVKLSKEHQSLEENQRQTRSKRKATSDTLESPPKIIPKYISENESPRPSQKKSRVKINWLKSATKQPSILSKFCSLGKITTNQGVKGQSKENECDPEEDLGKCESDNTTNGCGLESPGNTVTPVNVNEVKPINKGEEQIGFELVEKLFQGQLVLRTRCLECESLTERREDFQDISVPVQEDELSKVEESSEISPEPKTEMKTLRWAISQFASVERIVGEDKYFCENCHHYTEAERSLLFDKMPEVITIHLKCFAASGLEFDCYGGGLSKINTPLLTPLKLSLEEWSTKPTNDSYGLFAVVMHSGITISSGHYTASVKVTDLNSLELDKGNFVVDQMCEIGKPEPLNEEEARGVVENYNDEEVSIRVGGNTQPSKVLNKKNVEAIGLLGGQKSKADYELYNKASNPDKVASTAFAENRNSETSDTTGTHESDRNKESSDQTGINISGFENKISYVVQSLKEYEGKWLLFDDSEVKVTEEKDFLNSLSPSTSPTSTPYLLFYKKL
Cytochrome P450 2C9 (Homo sapiens), sequence (P11712 whole entry, looked up): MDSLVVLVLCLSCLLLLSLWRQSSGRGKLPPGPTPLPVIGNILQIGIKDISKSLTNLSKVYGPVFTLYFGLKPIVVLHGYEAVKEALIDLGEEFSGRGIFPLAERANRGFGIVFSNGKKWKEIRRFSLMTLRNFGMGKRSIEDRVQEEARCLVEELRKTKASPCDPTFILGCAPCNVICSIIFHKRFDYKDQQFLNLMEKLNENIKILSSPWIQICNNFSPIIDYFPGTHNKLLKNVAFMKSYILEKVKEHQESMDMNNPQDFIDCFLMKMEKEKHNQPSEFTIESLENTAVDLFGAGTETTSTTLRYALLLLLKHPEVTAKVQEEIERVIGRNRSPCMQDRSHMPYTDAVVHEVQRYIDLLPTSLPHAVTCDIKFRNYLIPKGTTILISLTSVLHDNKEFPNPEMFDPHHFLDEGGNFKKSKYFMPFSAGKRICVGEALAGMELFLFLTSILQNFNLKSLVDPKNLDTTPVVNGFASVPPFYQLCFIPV

Cc1ccccc1-c1cncnc1N(C)Cc1ccco1
-7.61%: max response [13, 20]
active: Potency [3] 15.8 µM | Potency [9] 1.58 µM
2.41%: max response [13, 21]
inactive: Potency [1] > 11.4 µM | activity change, negative = inhibition [2] -3.79% | activity, negative = inhibition [4] 11.8% | Potency [5] > 46 µM | Potency [6] > 46 µM | outcome [7] | Potency [8] | Potency [10] | outcome [11] | outcome [12] | activity change, negative = inhibition [13] 8.25% | Potency [14]

c1cncc(-c2cncnc2-n2ccnc2)c1
17.5%: max response [13, 21]
inactive: Potency [1] > 11.4 µM | activity change, negative = inhibition [2] 7.52% | activity, negative = inhibition [4] 0.845% | Potency [5] > 46 µM | Potency [6] > 46 µM | outcome [7] | Potency [8] | Potency [10] | outcome [11] | outcome [12] | activity change, negative = inhibition [13] 7.84% | Potency [15] | Potency [14]
active: Potency [3] 20 µM | Potency [9] 7.94 µM
7.56%: max response [13, 20]

Cc1noc(C)c1C(=O)N1CCC[C@@]2(CCN(C(=O)NC(C)C)C2)C1
inactive: Potency [1] > 11.4 µM | activity change, negative = inhibition [2] -0.0457% | Potency [3] | activity change, negative = inhibition [16] 7.59% | activity, negative = inhibition [4] -12.3% | outcome [7] | Potency [8] | activity change, negative = inhibition [13] 3.68% | Potency [14]
13.4%: max response [13, 20]
18.4%: max response [13, 21]

CC(C)NC(=O)N1CC[C@@]2(CCCN(C(=O)Oc3ccccc3)C2)C1
inactive: Potency [1] > 11.4 µM | activity change, negative = inhibition [2] 6.59% | Potency [3] | activity change, negative = inhibition [16] -15.6% | activity, negative = inhibition [4] -4.24% | outcome [7] | Potency [8] | Potency [17] | Potency [9] | Potency [18] | Potency [19] | activity change, negative = inhibition [13] 1.37% | Potency [14]
17.3%: max response [13, 21]
8.74%: max response [13, 20]

COCC(=O)N1CCC2(CC1)CN(Cc1ccc(C#N)cc1)C2
inactive: Potency [1] > 11.4 µM | activity change, negative = inhibition [2] 3.59% | Potency [3] | activity change, negative = inhibition [16] -16.7% | Potency [6] > 46 µM | outcome [7] | Potency [8] | activity change, negative = inhibition [13] -4.37% | Potency [14]
8.42%: max response [13, 20]
5.18%: max response [13, 21]

COc1ccc(NC(=O)N2CCCC3(CCN(C(=O)c4csnn4)CC3)C2)cc1
11.2%: max response [13, 20]
22.4%: max response [13, 21]
inactive: Potency [1] > 11.4 µM | activity change, negative = inhibition [2] -1.51% | Potency [3] | activity change, negative = inhibition [16] -2.25% | activity, negative = inhibition [4] -9.13% | outcome [7] | Potency [8] | Potency [10] | activity change, negative = inhibition [13] 6.81% | Potency [14]
